Screens: PubChem BioAssay, several laboratories
HDAC3 inhib – inhibitors of human histone deacetylase 3. O15379. recombinant HDAC3, fluorogenic peptide/trypsin coupled, fluorescence. inhibition, % at 8.3 µM. 320,000 tested, 0.15% active; in the data active = inhibition above about 26%, passing the limit was not always enough; inconclusive = no clear call, values can overlap the other calls
ALR inh – human ALR oxidase inhibition via reduced H2O2; 290,000 tested, 3.8% active; P55789; purified ALR, DTT oxidation, H2O2 HRP-luminol luminescence; inhibition, % (test concentration not listed);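 active = mean replicate inhibition above about 79%, with every replicate also reaching it, limit read from the data; inconclusive = only one of the two criteria met; inactive = mean below limit and not every replicate reaching it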
Rce1 inh – blocks yeast Ras-converting enzyme | Q03530 | 290,000 tested, 0.27% active | calls only | yeast membranes, quenched prenylated peptide cleavage fluorescence;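 active = fall in fluorescence gain of 50% or more versus controls, with final raw signal at or below 3038400; inconclusive = same 50% fall but final raw signal above 3038400; inactive = fall in fluorescence gain under 50%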
GRK2 inh – inhibitors of human GRK2 displacing RNA aptamer. AID 488847. inhibition of aptamer binding, % at 10 µM. bead flow cytometry, FAM-aptamer displacement from GRK2. 330,000 tested, 0.59% active. P25098;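 active = inhibition of aptamer binding above 40%, roughly 3 SD of noise, on plates passing a quality check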;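 note: median bead fluorescence of bound FAM aptamer so fluorescent compounds give negative values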
Target sequence (P25098 whole entry, looked up): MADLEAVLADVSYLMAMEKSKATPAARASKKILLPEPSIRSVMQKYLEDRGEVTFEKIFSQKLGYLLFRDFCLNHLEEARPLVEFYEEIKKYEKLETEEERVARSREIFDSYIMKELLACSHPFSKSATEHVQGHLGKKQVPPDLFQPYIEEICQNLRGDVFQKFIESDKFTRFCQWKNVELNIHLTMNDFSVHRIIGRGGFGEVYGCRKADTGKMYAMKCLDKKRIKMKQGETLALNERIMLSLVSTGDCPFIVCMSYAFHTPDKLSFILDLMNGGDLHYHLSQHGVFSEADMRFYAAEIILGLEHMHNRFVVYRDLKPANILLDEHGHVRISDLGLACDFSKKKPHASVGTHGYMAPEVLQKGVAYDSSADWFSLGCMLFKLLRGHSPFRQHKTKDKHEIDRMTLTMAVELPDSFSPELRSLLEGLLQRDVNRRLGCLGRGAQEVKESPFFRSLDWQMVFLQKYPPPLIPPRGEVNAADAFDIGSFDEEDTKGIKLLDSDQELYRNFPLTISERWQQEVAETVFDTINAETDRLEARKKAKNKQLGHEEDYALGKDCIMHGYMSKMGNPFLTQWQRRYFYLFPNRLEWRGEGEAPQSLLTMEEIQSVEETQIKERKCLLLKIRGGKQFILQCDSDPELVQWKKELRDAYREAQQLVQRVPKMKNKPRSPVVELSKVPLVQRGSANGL
Rtt109 HAT inh – C. albicans Rtt109 histone acetyltransferase inhibition; Q5AAJ8; purified Rtt109/Vps75, ThioGlo CoA-SH fluorescence, 4 h; inhibition, % at 34.9 µM; 330,000 tested, 0.16% active; AID 540336;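 active = inhibition of at least 50% in every replicate; inconclusive = best replicate reaches 50% inhibition but some replicates fall short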
Efflux pump inh – antifungal efflux pump inhibition, Nile Red retention | S. cerevisiae Candida pump triplex | inhibition, % at 10 µM | 330,000 tested, 0.44% active;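 active = plate passing quality check with inhibition over a set limit, or well fluorescence over plate mean plus 4 SD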;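 note: Nile Red retained in pooled yeast measured as flow cytometry median fluorescence; higher means more Nile Red kept so more efflux inhibition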
Numbers stand for hits; . = inactive; ? = inconclusive; / = no result given; + = active, no number. Only some compounds are listed: those with a hit (about 4.5% of all), similar ones and a draw of the others.

SMILES | HDAC3 inhib | ALR inh | Rce1 inh | GRK2 inh | Rtt109 HAT inh | Efflux pump inh
COc1ccc(N2CCN(C3CC(=O)N(Cc4ccccc4)C3=O)CC2)cc1 (stereo not drawn) | . | 92 | . | . | . | .
CC1(C)CC(=O)/C(=C(\O)c2ccccc2)C(=NCCO)C1 | . | . | . | . | . | .
Cc1cc(C)nc(OC(=O)c2ccc(Cl)cc2Cl)n1 | . | 98 | . | . | / | .
CN(C)c1ccc(/C=N/NC(=O)CSc2ccccn2)cc1 | . | 99 | . | . | . | .
COC(=O)c1sc(-c2ccc(C(C)(C)C)cc2)cc1NC(=O)CSCC(=O)O | . | 97.7 | . | . | . | .
Cc1cc2cc(CNC(=O)NC3CCCCC3)ccc2n1C | / | / | . | . | . | .
Clc1ccccc1N/N=C/c1ccc2c(c1)OCO2 | . | 99 | . | . | . | .
O=C(N/N=C/c1ccncc1)c1cccc(N/N=C/c2ccncc2)c1 | . | 96 | . | . | . | .
CN(C(=O)c1ccc2c(c1)SC1=NS(=O)(=O)CCN12)C(c1ccccc1)c1ccccc1 | . | . | + | . | . | .
CCOC(=O)C(=NC1CCS(=O)(=O)C1)NNc1ccc(Br)cc1 (stereo not drawn) | . | 99 | . | . | . | .
CCOC(=O)C(O)(NC(=O)c1cccnc1)C(F)(F)F (stereo not drawn) | 42 | . | . | . | . | .
O=C(CSc1nc2sc3c(c2c(=O)n1-c1ccccc1)CCCC3)N/N=C/c1ccc(C(=O)O)cc1 | . | . | . | . | . | .
Cc1[nH]c2ccccc2c1C(=O)C(=O)NCc1ccncc1 | . | / | . | . | . | .
CN(C)C(=O)CCc1ccc2c3c([nH]c2c1)[C@]1(C)[C@@H](C(=O)N2CCCCC2)C[C@H](CC(=O)NC(C)(C)C)C(=O)N1CC3 | / | / | / | . | . | .
CC1(C)CC(NCCN2CCN(C3=CC(=C(C#N)C#N)CC(C)(C)C3)CC2)=CC(=C(C#N)C#N)C1 | . | / | . | . | . | .
COc1ccc(CNC(=O)C2CCCN(S(=O)(=O)c3ccc4c(c3)C(C)(C)C(=O)N4C)C2)cc1 (stereo not drawn) | . | . | . | . | . | .
Cc1ccc(CN2CCSc3ccc(C(=O)NCC4CCCO4)cc32)cc1 (stereo not drawn) | . | 86.7 | . | . | . | .
CC(=O)Nc1cccc(C(=O)OCC(=O)N(c2ccccc2)C2CCS(=O)(=O)C2)c1 (stereo not drawn) | / | / | / | / | . | /
N#Cc1cc(Cl)c(N2CCOCC2)cc1C#N | . | . | . | . | . | .
CCS(=O)(=O)c1ncc(CO)n1CCc1ccccc1 | . | . | . | . | . | .
CCOc1ccc(C(C(=O)NCC2CCCO2)N(Cc2cccs2)C(=O)c2snc(C(N)=O)c2N)cc1 (stereo not drawn) | . | . | / | . | . | .
Oc1ccc(Nc2nc(-c3ccccc3F)nc3ccccc23)cc1 | . | 99.5 | . | . | . | .
CCn1c(CC(=O)Nc2ccccc2OC)nnc1SCC(=O)Nc1ccccc1F | . | 93.1 | . | . | . | .
COc1ccc(NC2CCCN(C(=O)CCN3CCOCC3)C2)cc1 (stereo not drawn) | . | 99 | . | . | . | .
CC(C)n1c(-c2ccc(N(C)C)cc2)nc2ccccc21 | . | ? | / | . | . | .
SMILES | HDAC3 inhib | ALR inh | Rce1 inh | GRK2 inh | Rtt109 HAT inh | Efflux pump inh
O=C(O)CSCC(=O)Nc1ccc(-c2nc3ccccc3s2)cc1 | . | 98.8 | + | . | . | .
CCOc1ccc(N(CC(=O)NCCSCc2ccc(Cl)cc2)S(C)(=O)=O)cc1 | . | . | . | . | . | .
CCOc1ccc(Nc2nc(Cc3nnc(SCC(=O)O)o3)cs2)cc1 | . | 86.5 | . | . | . | .
Cc1ccc(-c2sc(C(=O)NN)c(C)c2C#N)cc1 | . | . | . | . | . | .
COC(=O)c1ccc(CSc2ncnc3c2nnn3-c2ccc(F)cc2)o1 | . | 98.7 | . | . | . | .
Cc1ccc2oc(C(=O)Nc3ccc(S(=O)(=O)Nc4onc(C)c4C)cc3)c(C)c2c1 | . | 98.1 | . | . | . | .
CCc1ccc(-c2nn(Cc3ccccc3)cc2/C=C/C(=O)O)cc1 | . | 79.7 | . | . | . | .
Nc1nonc1NC(=O)CSc1nc2ccccc2s1 | . | 98 | . | . | . | .
Cc1ccc(-c2nc(Nc3cccc(O)c3)c3ccccc3n2)cc1 | . | . | . | . | . | .
Oc1ccc(-c2csc(Nc3ccccn3)n2)c(O)c1 | ? | 93 | / | . | . | .
Cc1cccc(N2C(=O)C(Cl)=C(N3CCOCC3)C2=O)c1 | . | . | . | . | 113 | .
CC1=C(C(=O)Nc2cc(C(=O)N3CCC(C)CC3)ccc2C)SCCO1 | . | . | . | . | . | .
CN(C)CCCN(C(=O)c1cc(-c2cccs2)nc2ccccc12)c1nc2ccc(F)cc2s1 | / | . | + | . | . | .
COc1ccccc1NS(=O)(=O)c1cccc(C(=O)NCC(c2cccs2)N2CCOCC2)c1 (stereo not drawn) | . | . | / | . | . | .
O=C(CCSc1ccccn1)c1ccccc1 | . | . | . | . | / | .
COc1ccc(CSc2nc(C)cc(=O)[nH]2)cc1Br | . | 98 | . | . | . | .
Cn1c(-c2ccc(Br)cc2)cnc1NCc1ccc(C#N)cc1 | . | . | . | . | . | .
O=C(Nc1ccc(S(=O)(=O)Nc2nccs2)cc1)c1c(F)c(F)c(F)c(F)c1F | . | . | . | . | . | .
CCN(CCCNC(=O)C1CCN(S(=O)(=O)CC)CC1)c1cccc(C)c1 | . | 99 | / | . | . | .
CCOC(=O)C1CCCN(S(=O)(=O)c2ccc(S(=O)(=O)N3CCCC3)cc2)C1 (stereo not drawn) | . | . | . | . | . | .
O=C(O/N=C\c1ccc(N2CCCCC2)c([N+](=O)[O-])c1)c1cccc(C(F)(F)F)c1 | . | . | + | . | . | .
O=S(=O)(c1c(Cl)cc(Br)cc1Cl)N1CCN(C(=S)NC2CC2)CC1 | . | . | / | . | / | .
C=CCN1C=C(C(C)=O)C(=O)CC1 | / | / | / | / | . | /
CN(C(=O)COC(=O)c1cccnc1Nc1ccccc1F)C1CCS(=O)(=O)C1 (stereo not drawn) | . | . | . | . | . | .
CC(C)c1ccc(N(C)C(=O)Cc2c(C(=O)O)n(C)c3ccccc23)cc1 | . | . | . | . | . | .
COc1ccc(N2CCN(c3ccc4nnc(CCC(=O)Nc5ccc(C)cc5)n4n3)CC2)cc1 | . | 91.7 | . | . | . | .
COc1ccccc1N1C(=O)CC(N(O)c2ccccc2)C1=O (stereo not drawn) | . | . | . | . | . | .
COc1ccc(-c2cn[nH]c2-c2ccc(OCC(=O)NN)cc2O)cc1 | . | 78 | . | . | . | .
Cc1cc(N(C)C(=O)c2ccc3c(c2)S(=O)(=O)c2cc(Cl)ccc2C3=O)c(C(F)(F)F)o1 | . | . | / | . | . | .
CCOC(=O)c1sc(=S)n(CC)c1N | . | 98.8 | . | . | . | .
